Compound activity as filed in PubChem BioAssay.
A selection: hits, their analogues and other compounds. The true share with any hit is near 1.4%.
IDE cell activ: boosts human insulin-degrading enzyme activity in HEK cells; P14735; FAbeta-B cleavage, fluorescence polarization; 0% vehicle, 100% cell-free pure enzyme wells; activation, % at 5.96 µM; hit rate 0.073% among 340,000;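 active = activation above the mean of all tested compounds plus 3 SD, set per screening campaign, cut at about 17% in these data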
CRFBP-R2 agonist: agonists of human CRF-binding protein/CRF-R2 receptor complex; activation, % at 13.2 µM; hit rate 0.46% among 350,000; HEK293 CRF-R2/CRF-BP, calcium dye fluorescence (FLIPR); percent of saturating CRF peptide response; AID 588473;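 active = activation of at least 50%, plus an integration ratio under a set limit after plate pattern correction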;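 also: plate controls were neutral control wells without compound for no effect and CRF at EC100 for full effect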
IDE inh: inhibits human insulin-degrading enzyme in HEK cells; FAbetaB cleavage, fluorescence polarization; inhibition, % at 5.59 µM; hit rate 0.41% among 320,000; AID 434962;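 active = percent inhibition above the average of all tested compounds plus 3 SD, set per screening campaign, cut at about 16% in these data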;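 also: IDE supplied by intact live HEK cells; FP after avidin binding of uncleaved biotin substrate so inhibition keeps polarization high; 0% = DMSO wells and 100% = 60 µM reference IDE inhibitor Ii1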
HNF4A DNA FP: change in binding of human HNF4 alpha to DNA | P41235 | HNF4a-FITC DNA binding, fluorescence polarization, 1 h | activity change, % at 10 µM | hit rate 0.3% among 360,000 | AID 1224865; in the data active = activity change above about 30%, passing the limit was not always enough
TPT1 inh: C. albicans TPT1 enzyme inhibition. hit rate 0.81% among 300,000. AID 1962. inhibition, % at 5 µM. recombinant caTPT1, FP RNA substrate dephosphorylation;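 active = inhibition above the mean of all tested compounds plus 3 SD, set per screening campaign, cut at about 24% in these data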;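 also: plate controls were DMSO alone for no effect and ferristatin control at 100 nM for full effect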
IDE inh confirm: cellular human IDE inhibition, confirmation; shares compounds with IDE inh; HEK cells, FAbetaB cleavage, fluorescence polarization; hit rate 51% among 1,200; inhibition, % at 5.59 µM; AID 435028;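 active = mean inhibition across triplicate wells above the cutoff set by the earlier primary insulin-degrading enzyme screen, cut at about 16% in these data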;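 also: 0% = DMSO wells and 100% = 60 µM reference IDE inhibitor Ii1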
HEK cytotox: kills HEK cells in IDE inhibitor counter-screen | shares compounds with IDE inh | HEK293 cytotoxicity, ATP luminescence | inhibition, % at 5.59 µM | hit rate 28% among 1,200; in the data active = inhibition above about 22%;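 also: 0% = vehicle wells and 100% = reference cytotoxic drug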
HNF4A confirm: change in binding of human HNF4 alpha to DNA, retest | HNF4A-FITC DNA binding, fluorescence polarization, 1 h | hit rate 99% among 210 | shares compounds with HNF4A DNA FP | activity change, % at 12.5 µM; call rule not given here
Active calls of the source: *; / = not tested or not shown.

SMILES	IDE cell activ	CRFBP-R2 agonist	IDE inh	HNF4A DNA FP	TPT1 inh	HNF4A confirm	others
COC(=O)C[C@@H]1C=C[C@@H](NC(=O)CN(C)C)[C@@H](CO)O1	/	/	/	4	/	/
COc1cc(C2C(C(C)=O)=C(O)C(=O)N2c2ccc(Br)cn2)ccc1O (configuration not stated)	3	0	-2	1	0	/
CCS(=O)(=O)C1=NSC2=NC(=O)/C(=C\c3ccc(OC(=O)c4ccco4)c(OC)c3)C(=N)N21	-14	4	5	44*	14	59*
CCOC(=O)c1c(C)c(C)n2c1NC(=O)C2	/	/	/	57*	/	65*
CC1CCN(c2ccc3c(c2)S(=O)(=O)c2cccc(C(=O)NC4CC4)c2C3=O)CC1	-7	12	18*	43*	/	36*	IDE inh confirm=19*;HEK cytotox=16
COC(=O)c1cc(C(=O)c2cc(F)ccc2O)cn2c(=O)c3c(C)c(C)sc3nc12	3	-1	5	68*	5	66*
COc1cc(NC(=O)c2ccc(NC3=NC4CS(=O)(=O)CC4S3)cc2)cc(OC)c1OC (configuration not stated)	-11	-3	1	-4	-4	/
Cc1ccc(-c2n[nH]c(=S)c3ccccc23)cc1S(=O)(=O)NCC1CCCO1 (configuration not stated)	-11	-1	22*	0	-5	/	IDE inh confirm=5;HEK cytotox=16
Cc1cccc(C)c1NC(=O)CNC(=O)c1ccc(COc2ccccc2)cc1	2	0	3	-1	/	/
CN1/C(=C\P(=O)(N(C)C)N(C)C)C(C)(C)c2ccccc21	8	4	-1	39*	-9	43*
CC(=O)Nc1cccc(C(=O)N2CCC(n3nccc3NC(=O)CC(C)C)CC2)c1	6	0	-2	3	1	/
CCN(CC(=O)Nc1cccc(OC)c1)C(=O)c1ccco1	4	0	-2	4	0	/
CC1CCN(c2ccc3c(c2)S(=O)(=O)c2cccc(C(=O)NC[C@@H]4CCCO4)c2C3=O)CC1	-8	21	22*	54*	/	62*	IDE inh confirm=21*;HEK cytotox=26*
C#CCOCCOCCOCCNc1nc(N2CCN(C(=O)[C@H](CCC(=O)O)n3cc(CN)nn3)CC2)nc(N2CCN(C(=O)[C@H](CCCCN)n3cc([C@@H](N)CC(N)=O)nn3)CC2)n1	4	2	6	1	/	/
COc1ccc(CNC(=O)CSc2nc3ccc(C)cc3[nH]2)cc1OC	2	-1	1	-3	-3	/
CC(=O)Nc1ccc(C(=O)Nc2cccc(-c3cnc4ccccc4n3)c2)cc1	-3	0	/	48*	/	60*
Cc1nc2ccsc2c(=O)n1-c1cccc(Cl)c1	1	-1	-5	-2	2	/
CC(=O)c1ccc(NC(=O)c2ccc(NC(=O)c3ccco3)cc2)cc1	2	0	-2	86*	1	111*
CN1C(=O)NC(NC(=O)c2ccco2)(C(F)(F)F)C1=O (configuration not stated)	3	-2	-1	-1	5	/
C#CCOCCOCCOCCNc1nc(N2CCN(C(=O)CCCCCCCCCCNC(=O)[C@H](CCCCN)n3cc(CCO)nn3)CC2)nc(N2CCN(C(=O)CCCCCCCCCCNC(=O)[C@H](CCCCN)n3cc(CCCC(=O)O)nn3)CC2)n1	4	4	7	48*	-1	66*
COc1ccc2cc(C(c3nnnn3CCc3ccccc3)N3CCC(O)CC3)c(=O)[nH]c2c1 (configuration not stated)	8	11	7	55*	11	51*
Nc1c(C(=O)O)sc2nc(-c3ccccc3)cc(-c3ccc(Cl)cc3)c12	0	-5	-1	7	0	/
Cn1c(/C(C#N)=C(\O)c2cccc(F)c2)nc2ccccc21	4	-1	-2	1	-1	/
Cc1ccccc1NS(=O)(=O)c1cccc2nonc12	-1	-2	-1	10	-2	/
Cc1nc(S/C(=C/c2ccc(-c3cc(Cl)ccc3C)o2)C(=O)O)n[nH]1	-3	0	0	3	13	/
SMILES	IDE cell activ	CRFBP-R2 agonist	IDE inh	HNF4A DNA FP	TPT1 inh	HNF4A confirm	others
N#C/C(=C/C1=C(N2CCOCC2)C(=C/c2cccc([N+](=O)[O-])c2)/CC1)C(=O)Nc1ccccc1F	-1	3	/	49*	/	65*
CCOC(=O)c1c(-c2ccc(C)cc2)csc1NC(=O)/C(C#N)=C/c1ccc(O)c(OC)c1	-143	195*	/	55*	/	62*
CCc1noc(C)c1C(=O)Nc1nc(-c2ccc(OC)c(OC)c2)cs1	4	1	3	1	7	/
COc1ccc2c(c1)C1=NN(/C(C)=C\C(C)=O)C(c3ccccc3)C1CC2 (configuration not stated)	-6	-4	3	40*	16	53*
N#C/C(=C\C1=C(N2CCOCC2)C(=C/c2cccc([N+](=O)[O-])c2)/CC1)C(=O)Nc1ccccc1F	1	-1	4	54*	14	56*
COc1ccc(OC)c(N=c2ssnc2Cl)c1	1	-1	-2	-1	-1	/
COc1ccc(/C=C2\SC(=S)N(CCC(=O)NC3=NCCS3)C2=O)cc1OC	1	28	6	53*	0	77*
C#CCOCCOCCOCCNc1nc(N2CCN(C(=O)C([C@@H](C)O)n3cc([C@@H](N)CCCCN)nn3)CC2)nc(N2CCN(C(=O)[C@H](CCCCN)n3cc([C@@H](N)[C@H](C)CC)nn3)CC2)n1 (some centres not stated)	1	0	0	76*	/	94*
N#CCC(=O)Nc1ccc(C(=O)OCC(=O)NC(=O)NCc2ccco2)cc1	2	1	8	34*	/	40*
O=C(CN1C(=O)/C(=C/c2ccco2)SC1=S)Nc1ccc(O)c(C(=O)O)c1	-2	2	6	-28	12	/
O=C(CN1C(=O)NC2(CCCC2)C1=O)Nc1cccc(Cl)c1Cl	4	-3	1	-1	1	/
O=C(O)c1cccc2c1C(=O)c1ccc(N3CCCCC3)cc1S2(=O)=O	-2	7	5	43*	/	43*
COc1ccc(C(=O)N2CCN(c3cccc(Cl)c3)CC2)cc1	5	-2	10	1	-4	/
CCOC(=O)[C@H]1[C@H]2COc3ccc(C)cc3[C@@H]2N2C(=O)c3cc(Br)ccc3NC(=O)[C@@]12C	-6	-1	9	-7	/	/
COc1ccc(C=C2CCc3ccccc3C2=O)cc1	/	/	/	3	/	/
O=S(=O)(c1ccccc1)N1N=C(c2ccccc2)CC1c1ccco1 (configuration not stated)	/	/	-5	/	4	/
COc1ccc(C(C(=O)c2ccccc2)c2ccccc2)cc1 (configuration not stated)	/	/	/	3	/	/
CCCCNc1c(-c2cc3ccccc3o2)nc2nc(C)cc(C)n12	/	/	/	45*	/	37*
COc1cc(/C=C2/SC(=S)N(C)C2=O)ccc1OC(=O)c1ccco1	-26	4	24*	49*	7	37*	IDE inh confirm=63*;HEK cytotox=9
